# Source: the supplement of paper PMC12669032
# Unmarked numbers belong to inactive results.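 How the source made its calls: active = AUC reduced over 20% with Padj below 0.05 in at least 2 of 3 replicates; inactive = otherwise.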
# Columns and labels:
# [1] = tested on: Roseburia intestinalis; assay: growth AUC relative to DMSO control (median of replicates) (fraction); higher = more growth (less inhibition), active = hit call of the paper; settings: 20 µM; 24 h
# Method in brief: (§1)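 Each value is the median of three biological replicates, grown on separate days, of a gut bacterial monoculture incubated anaerobically at 37 °C in mGAM with 20 µM compound (1% DMSO). Cultures started at OD600 0.05 and were read at OD600 hourly for 24 h, with the minimum OD set to 0. Area under the growth curve was normalised to the plate median of solvent-only wells, or to row and column medians on the industrial chemical plate.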
# [2] = tested on: Streptococcus salivarius; assay: as above; settings: 20 µM; 24 h
# Method in brief: as §1
SMILES,growth AUC [1],growth AUC [2]
CCc1cccc(C)c1NC(C)C(=O)O (racemic),1.04,1.02
COCC(=O)N(c1c(C)cccc1C)C(C)C(=O)O (stereo not given),1.01,1.01
CCCOC(=O)c1ccc(O)cc1,1,0.979
COc1cc(OC)nc(NC(=O)NS(=O)(=O)Nc2ccccc2C(=O)N(C)C)n1,0.981,0.99
O=C1NCCN1,1.24,1.02
NC(=S)Nc1cccc2ccccc12,0.917,0.886
Nc1ccc(O)cc1,1.01,0.947
C=CCc1ccc(OC)c(OC)c1,1.03,1.02
CS(=O)(=O)c1ccc(C(=O)O)c(N)c1,1.07,1.03
CCOCCc1ccc(OCCNc2ncnc(CC)c2Cl)c(C)c1C,0.923,1
COC1CCC2(CC1)NC(=O)C(c1cc(C)ccc1C)=C2OC1OC(CO)C(O)C(O)C1O (stereo not given),1,1.01
CCCCCCCC/C=C\CCCCCCCC(N)=O,0.933,0.952
CCc1cccc(C)c1N(C(=O)CS(=O)(=O)[O-])C(C)COC.[Na+] (stereo not given),0.925,0.878
COC1CCC2(CC1)NC(=O)C(O)(c1cc(C)ccc1C)C2=O (stereo not given),1.01,1.01
CCCOc1nc2ccc(I)cc2c(=O)n1CCC,0.942,0.994
O=[N+](Nc1ccccc1)c1ccccc1,0.944,1.06
c1ccc2c(c1)-c1cccc3c1c-2cc1ccccc13,0.998,1.03
CC(C)OC(=O)c1cc(C(=O)OC(C)C)cc([N+](=O)[O-])c1,0.974,0.992
COC1CCC2(CC1)NC(=O)C(c1cc(C)ccc1C)=C2O (stereo not given),0.986,1.03
COC(=O)c1c(Cl)nn(C)c1S(=O)(=O)NC(=O)Nc1nc(OC)cc(OC)n1,1.04,1.05
NC(=O)c1nn(-c2c(Cl)cc(C(F)(F)F)cc2Cl)c(N)c1S(=O)C(F)(F)F (stereo not given),0.992,0.977
CC(C)OC(=O)N[C@H](C(=O)N[C@H](C)c1nc2ccc(F)cc2s1)C(C)C,0.975,0.959
CCCCOCN(C(=O)CS(=O)(=O)[O-])c1c(CC)cccc1CC.[Na+],0.935,0.97
Nc1nc2ccccc2[nH]1,0.901,0.953
CC(C)([CH2][Sn]([CH2]C(C)(C)c1ccccc1)([CH2]C(C)(C)c1ccccc1)[O][Sn]([CH2]C(C)(C)c1ccccc1)([CH2]C(C)(C)c1ccccc1)[CH2]C(C)(C)c1ccccc1)c1ccccc1,1.02,0.972
CCOc1ccc(NC(=O)OC(C)C)cc1OCC,1,0.975
CSc1nnc(C(C)(C)C)c(=O)n1/N=C/C(C)C,1.07,1

SMILES,growth AUC [1],growth AUC [2]
CCCCCCCCc1c(CC)nc2ncnn2c1N,0.948,0.985
COC(=O)Cc1cccc2ccccc12,1.04,1.01
COC(=O)C(Cl)Cc1ccc(Cl)cc1 (stereo not given),0.965,0.93
COC(=O)C(C)Oc1ccc(Cl)cc1Cl (stereo not given),0.979,0.991
CCc1nc2ncnn2c(N)c1CCCC(=O)O.Cl,0.991,1.01
COc1cc(OC)c(Cl)cc1N,1.06,1.06
CCc1cccc(C)c1N(COC(C)C)C(=O)CCl,1.01,1.01
c1ccc(CNc2ncnc3nc[nH]c23)cc1,0.962,1.04
NC(Cn1cncn1)C(=O)O (stereo not given),1,0.998
CC(C)C1C2CCC1c1c(NC(=O)c3cn(C)nc3C(F)F)cccc12 (stereo not given),0.861,0.927
CCCN(CCOc1c(Cl)cc(Cl)cc1Cl)C(N)=O,0.939,0.972
N#Cc1cc(Cl)c(O)c(Cl)c1,1.08,1.02
NS(=O)(=O)[O-].[NH4+],1.06,1.01
CCNc1nc(NC(C)(C)C)[nH]c(=O)n1,1.03,1.03
CCOC(=O)c1nc(C(Cl)(Cl)Cl)n(-c2ccc(Cl)cc2Cl)n1,0.949,0.992
Cc1cccc(C)c1N(C(=O)CCl)C1CCOC1=O (stereo not given),1.08,0.86
CCc1ccc(C(c2ccc(CC)cc2)C(Cl)Cl)cc1,1,0.963
CN(C)C(=O)c1cccnc1S(N)(=O)=O,1.03,0.978
CNC(=O)/C(=N/OC)c1ccccc1COc1cc(C(=O)O)ccc1C,0.996,0.995
O=C(O)COc1ccc(Cl)c2cccnc12,0.963,1.05
CS(=O)(=O)c1ccc(C(=O)C2C(=O)C(O)CC(O)C2=O)c(Cl)c1COCC(F)(F)F (stereo not given),1.03,1.03
CON(C(=O)c1cc(C)oc1C)C1CCCCC1,1.09,0.989
CCc1nc2ncnn2c(N)c1CCCCCC(=O)O.Cl,0.955,1.02
O=c1oc(-c2ccccc2)nc2ccccc12,0.979,0.981
CC[N+](CC)(CC(=O)Nc1c(C)cccc1C)Cc1ccccc1.O=C([O-])c1ccccc1,1.02,1.01
CCSC(=O)N(CC(C)C)CC(C)C,1.01,0.997
CCC(C)Nc1nc(N)nc(Cl)n1 (stereo not given),0.998,0.987

SMILES,growth AUC [1],growth AUC [2]
CCc1cccc(C)c1NC(=O)C(=O)O,0.953,0.994
CCNC(=O)[C@@H](C)OC(=O)Nc1ccccc1,1.14,1.02
CC1CN(C2CCCCCCCCCCC2)CC(C)O1 (mixture of isomers),0.992,1
CCCCOCCOC(=O)COc1ccc(Cl)cc1Cl,0.941,0.948
Cc1cccc(C)c1O,0.942,0.968
COc1nc(N)nc(NC(C)(C)C)n1,0.943,1.03
Oc1cccc2ccccc12,0.952,0.986
CCOC(=O)C(C)Oc1ccc(Oc2nc3ccc(Cl)cc3o2)cc1 (racemic),1.02,1.01
CC(C)(C)C(O)/C(=C\c1ccc(Cl)cc1)n1cncn1 (stereo not given),0.973,0.955
CCC(C)c1cc([N+](=O)[O-])cc([N+](=O)[O-])c1OC(=O)OC(C)C (stereo not given),0.692 (active),0.901
Cc1nc(C(F)(F)F)c(C(=O)Nc2c(Br)cc(OC(F)(F)F)cc2Br)s1,1.08,0.972
O=[N+]([O-])c1ccc(Oc2c(Cl)cc(Cl)cc2Cl)cc1,1.02,1.03
CCN(CC)C(=O)SCc1ccccc1Cl,1.01,1.02
COc1c(I)cc(C#N)cc1I,0.989,0.982
c1ccc2c(c1)ccc1ccccc12,0.993,0.997
Clc1ccc(CSc2ccc(Cl)cc2)cc1,0.965,1.01
Cc1[nH]n(C)c(=O)c1C(=O)c1ccc(C(F)(F)F)cc1S(C)(=O)=O,1.01,1.03
CC(C)(C)C(=O)C(Oc1ccc(Cl)cc1)n1ccnc1 (stereo not given),0.9,0.963
O=C=NC1CCC(CC2CCC(N=C=O)CC2)CC1 (stereo not given),1.06,1.01
COC(=O)c1ccccc1S(=O)(=O)NC(=O)n1nc(OCC(C)O)n(C)c1=O (stereo not given),1.01,1
CCOC(=O)[C@@H](C)Oc1ccc(Oc2nc3ccc(Cl)cc3o2)cc1,0.975,1.05
O=C1NC(=O)c2ccccc21,1.11,1
COc1nc(N)nc(C(F)(F)F)n1,1.05,1
CCCCC(CC)COC(=O)COc1ccc(Cl)cc1C (stereo not given),0.93,0.978
Cc1ccc(C)c(O)c1,0.996,1.09
COC(=O)CSc1cc(N=c2sc(=O)n3n2CCCC3)c(F)cc1Cl,0.971,0.946
